# According to PubChem BioAssay:
# The source made the active and inactive calls.
# Tests used:
# Albumin (Bos taurus) = Albumin (Bos taurus) (UniProt P02769); assay: compounds binding labelled BSA control protein – biochemical, small-molecule microarray, Alexa647 label, 635/667 nm fluorescence, artefact control for SMM control protein annotation, profiling panel (AID 1118); details: BSA-A647 binding, fluorescence 635 nm, higher = more signal;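 also: score merges 667 nm emission intensity and signal-to-noise per printed compound spot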
# Albumin (Bos taurus), sequence (P02769 whole entry, looked up): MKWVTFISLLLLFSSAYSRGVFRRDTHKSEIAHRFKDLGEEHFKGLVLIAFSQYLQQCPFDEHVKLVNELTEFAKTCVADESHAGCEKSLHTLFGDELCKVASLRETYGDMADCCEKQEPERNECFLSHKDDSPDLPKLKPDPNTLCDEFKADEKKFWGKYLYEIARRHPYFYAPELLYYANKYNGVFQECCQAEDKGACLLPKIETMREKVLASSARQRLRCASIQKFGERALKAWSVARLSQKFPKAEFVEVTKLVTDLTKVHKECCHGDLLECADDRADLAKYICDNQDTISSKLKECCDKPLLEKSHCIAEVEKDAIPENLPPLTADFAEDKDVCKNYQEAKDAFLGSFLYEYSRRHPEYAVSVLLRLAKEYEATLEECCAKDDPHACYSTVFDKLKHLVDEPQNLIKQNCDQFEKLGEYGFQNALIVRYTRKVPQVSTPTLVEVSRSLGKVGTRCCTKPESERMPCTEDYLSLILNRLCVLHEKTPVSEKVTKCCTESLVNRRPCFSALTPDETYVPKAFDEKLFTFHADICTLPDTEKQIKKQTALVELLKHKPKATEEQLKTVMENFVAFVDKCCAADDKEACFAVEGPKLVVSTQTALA
# [1] = probe aXIP binding to arrayed compounds – biochemical, NeuroSMM set, 635/667 nm fluorescence, primary screen (AID 1119); details: small-molecule microarray, higher = more signal, called active from +8 up or from −8 down;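 also: probe is the protein aXip251-270 applied at 1 µg/mL to compound-printed slides; binding of probe to printed compounds measured as 667 nm fluorescence plus signal to noise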
# [2] = probe aNOTCH3 binding on compound microarray – biochemical, small-molecule microarray, 635/667 nm fluorescence, primary screen (AID 1120); details: higher = more signal;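 also: probe is a biotin-tagged antibody raised against NOTCH3 rather than NOTCH3 protein; score merges spot fluorescence near 667 nm with spot signal to noise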
# [3] = probe aNOTCH2 binding on compound microarray – biochemical, small-molecule microarray, 635/667 nm fluorescence, primary screen (AID 1121); details: higher = more signal;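 also: score merges feature fluorescence read at 667 nm with its signal to noise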
# [4] = molecular target: Carbonic anhydrase 2 (Homo sapiens) (UniProt P00918); assay: compounds binding carbonic anhydrase 2 – biochemical, small-molecule microarray, Alexa647-labelled CAII, profiling panel (AID 1122); details: CAII-A647 binding fluorescence, higher = more signal
# [5] = COS7 lysate on small-molecule microarray, probe aHis, 635 nm (AID 1123); details: COS7 cell lysate, fluorescence, higher = more signal;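 also: z-score combines 667nm fluorescence intensity with signal-to-noise per printed compound spot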
# [6] = probe aLAP1 signal on lysate-treated microarray – cell lysate, small-molecule microarray, COS7 lysate, primary screen (AID 1124); details: probe aLAP1, fluorescence, higher = more signal;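 also: lysate comes from COS7 cells expressing LAP1 and is applied at 0.3 µg/mL; score merges spot fluorescence near 667 nm with signal-to-noise over triplicate slides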
# Sam68 (KHDRBS1) = assay: compounds binding KHDRBS1 protein – biochemical, small-molecule microarray, 635 nm fluorescence, primary screen (AID 1125); details: higher = more signal;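 also: score merges 667 nm channel intensity with signal to noise over triplicate slides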
# [7] = tested on: Chordin-like protein 2 (CHRDL2); assay: compounds binding chordin-like 2 – biochemical, small-molecule microarray, 635 nm fluorescence, primary screen (AID 1126); details: fluorescence 635 nm, higher = more signal;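 also: printed compound slides probed with Chrdl2 protein at 4 µg/mL for 1 h at 4 C; score merges 667 nm emission intensity with signal to noise over three replicate slides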
# [8] = molecular target: Concanavalin-A (Canavalia ensiformis) (UniProt P02866); assay: compounds binding concanavalin A lectin – biochemical, small-molecule microarray, Alexa647 label, 635 nm, artefact control for SMM control protein annotation, primary screen (AID 1127); details: ConA-A647 binding fluorescence, higher = more signal;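 also: z combines 667 nm emission intensity with signal-to-noise across three replicate slides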
# Concanavalin-A (Canavalia ensiformis), sequence (P02866 whole entry, looked up): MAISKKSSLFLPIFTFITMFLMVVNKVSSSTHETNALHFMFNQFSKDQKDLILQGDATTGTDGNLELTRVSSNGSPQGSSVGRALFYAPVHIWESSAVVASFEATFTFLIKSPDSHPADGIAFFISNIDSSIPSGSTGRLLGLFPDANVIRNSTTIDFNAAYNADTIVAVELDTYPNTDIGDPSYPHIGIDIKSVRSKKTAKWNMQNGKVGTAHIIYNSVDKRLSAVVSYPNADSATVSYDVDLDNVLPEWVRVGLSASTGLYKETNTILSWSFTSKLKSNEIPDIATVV
# [9] = compounds binding Alexa647 anti-His antibody – biochemical, small-molecule microarray, 635 nm fluorescence, artefact control for SMM control protein annotation, primary screen (AID 1128); details: higher = more signal;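 also: score merges feature fluorescence with signal-to-noise for each printed compound spot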
# [10] = tested on: Human papillomavirus type 1a E7 protein (residues 1-88); assay: HPV1a E7 small-molecule binders, primary screen, biochemical, small-molecule microarray, residues 1-88, 635 nm (AID 1129); details: small-molecule microarray binding, fluorescence 635 nm; higher = more signal
# [11] = molecular target: Focal adhesion kinase 1 (Homo sapiens) (UniProt Q05397); assay: PTK2 protein binding on printed compound slides – biochemical, small-molecule microarray, 635/667 nm fluorescence, BSA, DTT, primary screen (AID 1130); details: 635 nm fluorescence, higher = more signal;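 also: composite of spot emission at 667 nm and signal to noise over triplicate slides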
# Focal adhesion kinase 1 (Homo sapiens), sequence (Q05397 whole entry, looked up): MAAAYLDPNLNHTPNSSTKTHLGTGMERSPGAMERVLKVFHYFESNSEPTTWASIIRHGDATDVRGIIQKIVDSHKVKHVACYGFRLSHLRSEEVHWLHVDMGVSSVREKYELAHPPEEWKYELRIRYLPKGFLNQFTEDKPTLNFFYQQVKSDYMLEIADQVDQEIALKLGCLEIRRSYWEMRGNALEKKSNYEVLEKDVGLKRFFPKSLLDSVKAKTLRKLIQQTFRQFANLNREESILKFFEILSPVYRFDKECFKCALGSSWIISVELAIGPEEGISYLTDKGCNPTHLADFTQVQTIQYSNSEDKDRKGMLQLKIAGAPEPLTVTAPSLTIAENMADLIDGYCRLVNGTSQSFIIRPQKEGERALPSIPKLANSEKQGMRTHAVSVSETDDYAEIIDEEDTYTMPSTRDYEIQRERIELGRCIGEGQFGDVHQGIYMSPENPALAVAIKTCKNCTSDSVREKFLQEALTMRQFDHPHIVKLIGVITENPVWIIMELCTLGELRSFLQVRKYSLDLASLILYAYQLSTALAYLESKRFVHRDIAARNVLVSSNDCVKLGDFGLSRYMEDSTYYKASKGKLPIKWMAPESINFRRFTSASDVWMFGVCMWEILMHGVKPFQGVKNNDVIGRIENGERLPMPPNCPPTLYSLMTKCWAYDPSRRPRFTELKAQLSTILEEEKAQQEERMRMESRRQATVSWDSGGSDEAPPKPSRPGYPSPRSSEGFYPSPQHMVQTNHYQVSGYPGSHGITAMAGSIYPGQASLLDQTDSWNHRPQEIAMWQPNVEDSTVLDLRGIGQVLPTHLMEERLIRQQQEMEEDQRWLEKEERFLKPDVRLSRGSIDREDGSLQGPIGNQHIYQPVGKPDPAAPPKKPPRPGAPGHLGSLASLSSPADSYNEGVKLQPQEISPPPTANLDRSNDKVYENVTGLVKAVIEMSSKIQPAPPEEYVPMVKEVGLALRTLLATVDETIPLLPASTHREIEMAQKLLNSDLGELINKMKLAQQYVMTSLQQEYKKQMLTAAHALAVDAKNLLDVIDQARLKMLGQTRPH
# [12] = tested on: Fibrinogen (Alexa647-labelled); assay: Alexa647-fibrinogen binding to printed small molecules – biochemical, small-molecule microarray, 635/667 nm fluorescence, artefact control for SMM control-protein annotation, profiling panel (AID 1131); details: fibrinogen-A647 binding fluorescence, higher = more signal;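 also: z-score merges 667 nm fluorescence with per-spot signal-to-noise over triplicate slides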
# [13] = molecular target: Follistatin (Homo sapiens) (UniProt P19883); assay: FST protein binding to printed compounds – biochemical, small-molecule microarray, 635/667 nm fluorescence, primary screen (AID 1132); details: 635 nm fluorescence, higher = more signal
# Follistatin (Homo sapiens), sequence (P19883 whole entry, looked up): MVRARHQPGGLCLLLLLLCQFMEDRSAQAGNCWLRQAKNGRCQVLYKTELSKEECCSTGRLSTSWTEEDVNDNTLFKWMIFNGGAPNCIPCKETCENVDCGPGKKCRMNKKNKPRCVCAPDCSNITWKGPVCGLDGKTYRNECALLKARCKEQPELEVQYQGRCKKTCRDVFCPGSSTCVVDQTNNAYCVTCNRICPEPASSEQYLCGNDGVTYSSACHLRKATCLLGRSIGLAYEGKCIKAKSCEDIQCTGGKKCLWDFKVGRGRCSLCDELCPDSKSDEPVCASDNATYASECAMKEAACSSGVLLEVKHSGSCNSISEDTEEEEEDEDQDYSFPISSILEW
# [14] = molecular target: Fibroblast growth factor 2 (Homo sapiens) (UniProt P09038); assay: basic fibroblast growth factor binding to printed compounds – biochemical, small-molecule microarray, 635/667 nm fluorescence, primary screen (AID 1133); details: FGF2, fluorescence 635/667, higher = more signal
# Fibroblast growth factor 2 (Homo sapiens), sequence (P09038 whole entry, looked up): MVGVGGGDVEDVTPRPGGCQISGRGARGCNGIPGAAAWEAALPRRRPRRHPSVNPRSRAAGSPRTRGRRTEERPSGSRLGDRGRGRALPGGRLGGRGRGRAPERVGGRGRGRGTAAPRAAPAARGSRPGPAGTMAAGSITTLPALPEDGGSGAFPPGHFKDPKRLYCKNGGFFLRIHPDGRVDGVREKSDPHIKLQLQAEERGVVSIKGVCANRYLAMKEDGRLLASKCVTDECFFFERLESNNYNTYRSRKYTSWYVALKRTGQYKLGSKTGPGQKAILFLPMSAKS
# [15] = JC-1 mitochondrial potential readout, lung cancer cells – cell-based, A549, JC-1 fluorescence, basal, 24 h, 100 nL, profiling panel (AID 1138); details: higher = more signal;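 also: A549 lung adenocarcinoma cells under basal conditions with no added stimulus; test concentration not given here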
# Lefty1 = Lefty1 protein binding to printed compounds – biochemical, small-molecule microarray, 635/667 nm fluorescence, primary screen (AID 1139); details: fluorescence 635/667, higher = more signal
# [16] = tested on: wheat germ agglutinin (Triticum aestivum), Alexa647-labelled; assay: Alexa647-WGA lectin binding to printed small molecules – biochemical, small-molecule microarray, 635/667 nm fluorescence, artefact control for SMM control-protein annotation, profiling panel (AID 1140); details: WGA-A647 binding, 635 nm fluorescence, higher = more signal;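 also: score merges 667 nm feature emission with signal to noise over triplicate slides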
# [17] = molecular target: Luciferin 4-monooxygenase (Photinus pyralis) (UniProt P08659); assay: inhibition of purified Photinus pyralis luciferase – biochemical, luminescence, purified enzyme, 2006 set, primary screen (AID 1141); details: purified firefly luciferase, SteadyGlo luminescence, 30 min; higher = more signal, called active from +8 up or from −8 down;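 also: cell-free assay with purified firefly luciferase at 100 ng per well in PBS; test concentration not given here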
# Luciferin 4-monooxygenase (Photinus pyralis), sequence (P08659 whole entry, looked up): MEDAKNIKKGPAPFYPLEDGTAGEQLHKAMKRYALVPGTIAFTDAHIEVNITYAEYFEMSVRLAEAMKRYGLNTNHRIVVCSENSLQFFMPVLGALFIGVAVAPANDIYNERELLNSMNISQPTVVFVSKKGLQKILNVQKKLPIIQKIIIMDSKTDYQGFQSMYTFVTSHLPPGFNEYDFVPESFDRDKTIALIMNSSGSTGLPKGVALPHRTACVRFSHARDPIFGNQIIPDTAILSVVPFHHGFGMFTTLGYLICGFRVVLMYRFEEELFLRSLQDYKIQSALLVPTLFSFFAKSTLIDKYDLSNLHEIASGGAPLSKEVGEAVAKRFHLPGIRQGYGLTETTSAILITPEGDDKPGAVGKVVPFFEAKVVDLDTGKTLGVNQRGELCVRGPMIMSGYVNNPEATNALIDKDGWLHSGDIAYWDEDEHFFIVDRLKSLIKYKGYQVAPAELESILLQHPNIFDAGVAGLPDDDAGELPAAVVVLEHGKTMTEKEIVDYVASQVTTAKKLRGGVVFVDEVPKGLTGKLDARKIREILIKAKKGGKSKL
SMILES,composite z-score (Albumin (Bos taurus)),composite Z-score [1],composite z-score [2],composite z-score [3],composite z-score [4],composite z-score [5],composite z-score [6],composite z-score (Sam68 (KHDRBS1)),composite z-score [7],composite z-score [8],composite z-score [9],composite z-score [10],composite z-score [11],composite z-score [12],composite z-score [13],composite z-score [14],z-score [15],composite z-score (Lefty1),composite z-score [16],z-score [17]
COc1ccc([Si](C)(C)[C@@H]2[C@@H](CCO)O[C@]3(C(=O)N(Cc4ccc(N(C=O)c5ccccc5)cc4)c4ccccc43)[C@H]2C)cc1,0.842,-0.119 (inactive),0.0842,-0.0621,0.285,0.313,-0.456,0.495,-0.402,0.786,0.297,0.34,0.0744,0.845,0.735,0.526,-0.0272,0.0434,1.06,0.0379 (inactive)
COC(=O)[C@]1(CCC(=O)OC(C)(C)C)N=C(c2ccc(OCCCO)cc2)O[C@@H]1c1ccccc1CN=[N+]=[N-],-0.325,-1.26 (inactive),-0.0284,0.0059,0.675,1.72,-0.46,0.866,-1.04,0.779,0.0121,1.06,0.348,0.666,1.13,0.283,-0.208,-0.477,0.095,-0.76 (inactive)
CCc1cccc(NC(=O)O[C@H]2[C@H](OC(=O)Nc3ccccc3-c3ccccc3)[C@@H](OC(=O)Nc3ccccc3-c3ccccc3)[C@@H](OC)O[C@@H]2CO)c1,0.81,0.237 (inactive),0.13,-0.0238,0.704,2.8,0.219,1.3,-0.229,1.07,2.04,1.31,0.69,1.02,1.02,0.179,-1.12,0.345,1.08,0.532 (inactive)
CCCCC(CC)C(O)C1C=CC2C(=O)N(Cc3ccccc3)C(=O)C2N1n1cnnc1 (stereo not given),0.0178,0.0835 (inactive),0.0116,-0.126,0.424,0.262,-0.192,0.26,-0.353,0.273,0.544,0.541,1.57,0.107,0.539,-0.504,-0.423,0.0981,0.616,0.758 (inactive)
COC(=O)C(CC#Cc1ccc2c(c1)[C@]1(C(=O)N2)[C@H](C(=O)Nc2nc3ccccc3s2)[C@H]2C(=O)O[C@H](c3ccccc3)[C@H](c3ccccc3)N2[C@@H]1c1ccc(O)cc1)C(=O)OC,0.646,0.298 (inactive),-0.0431,-0.0846,0.378,1.96,0.301,1.3,0.673,1.04,0.274,1.24,0.936,0.947,1.2,0.973,-2.25,0.963,1.01,0.416 (inactive)
O=C1O[C@@H](c2ccccc2)[C@@H](c2ccccc2)N2[C@@H](c3ccccc3OCCO)[C@]3(C(=O)Nc4ccc(C#CC5=CCCCC5)cc43)[C@@H](C(=O)N3CCCCCCC3)[C@H]12,0.407,7.47 (inactive),2.16,1.08,1.04,4.3,1.29,1.31,1.68,1.09,1.53,1.32,3.35,0.487,1.48,0.095,-0.489,1.63,1.64,-1.16 (inactive)
